Assay [1] concerns the target T1, Serine/threonine-protein kinase Nek9 (Homo sapiens) (UniProt Q8TD19).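 Also: each value is a mean percent inhibition of NEK9.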
T1 sequence (whole entry): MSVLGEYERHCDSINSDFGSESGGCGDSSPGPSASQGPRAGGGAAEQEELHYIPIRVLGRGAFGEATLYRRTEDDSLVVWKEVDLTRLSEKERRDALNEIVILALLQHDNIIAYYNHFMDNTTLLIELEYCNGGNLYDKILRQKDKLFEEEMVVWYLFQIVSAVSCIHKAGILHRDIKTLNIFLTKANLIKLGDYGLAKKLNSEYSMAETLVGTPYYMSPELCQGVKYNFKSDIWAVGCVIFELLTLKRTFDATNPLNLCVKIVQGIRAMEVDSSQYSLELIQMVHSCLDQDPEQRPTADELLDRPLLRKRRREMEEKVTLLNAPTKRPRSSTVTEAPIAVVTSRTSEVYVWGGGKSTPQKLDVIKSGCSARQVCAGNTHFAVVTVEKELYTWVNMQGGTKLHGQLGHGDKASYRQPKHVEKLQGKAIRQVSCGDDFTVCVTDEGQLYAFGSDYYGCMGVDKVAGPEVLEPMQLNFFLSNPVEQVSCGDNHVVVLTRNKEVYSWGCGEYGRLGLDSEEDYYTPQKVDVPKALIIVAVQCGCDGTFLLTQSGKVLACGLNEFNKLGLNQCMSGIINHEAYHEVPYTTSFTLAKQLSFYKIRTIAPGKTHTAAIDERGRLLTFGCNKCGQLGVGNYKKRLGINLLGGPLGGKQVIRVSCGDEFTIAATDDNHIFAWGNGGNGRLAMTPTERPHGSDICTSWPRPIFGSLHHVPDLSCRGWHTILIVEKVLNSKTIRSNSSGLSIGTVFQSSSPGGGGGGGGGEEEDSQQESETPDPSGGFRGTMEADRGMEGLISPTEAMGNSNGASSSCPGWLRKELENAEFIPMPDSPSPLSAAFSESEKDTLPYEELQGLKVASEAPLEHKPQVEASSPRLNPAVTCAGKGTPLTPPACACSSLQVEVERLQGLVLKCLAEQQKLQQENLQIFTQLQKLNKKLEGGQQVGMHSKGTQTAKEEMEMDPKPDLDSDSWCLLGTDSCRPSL
The following applies: at 1 µM.

For assay [2], the target named is Serine/threonine-protein kinase PLK1 (Homo sapiens) (UniProt P53350). The settings on record: at 0.1 µM.
Chain of Serine/threonine-protein kinase PLK1 (Homo sapiens) (P53350 whole entry): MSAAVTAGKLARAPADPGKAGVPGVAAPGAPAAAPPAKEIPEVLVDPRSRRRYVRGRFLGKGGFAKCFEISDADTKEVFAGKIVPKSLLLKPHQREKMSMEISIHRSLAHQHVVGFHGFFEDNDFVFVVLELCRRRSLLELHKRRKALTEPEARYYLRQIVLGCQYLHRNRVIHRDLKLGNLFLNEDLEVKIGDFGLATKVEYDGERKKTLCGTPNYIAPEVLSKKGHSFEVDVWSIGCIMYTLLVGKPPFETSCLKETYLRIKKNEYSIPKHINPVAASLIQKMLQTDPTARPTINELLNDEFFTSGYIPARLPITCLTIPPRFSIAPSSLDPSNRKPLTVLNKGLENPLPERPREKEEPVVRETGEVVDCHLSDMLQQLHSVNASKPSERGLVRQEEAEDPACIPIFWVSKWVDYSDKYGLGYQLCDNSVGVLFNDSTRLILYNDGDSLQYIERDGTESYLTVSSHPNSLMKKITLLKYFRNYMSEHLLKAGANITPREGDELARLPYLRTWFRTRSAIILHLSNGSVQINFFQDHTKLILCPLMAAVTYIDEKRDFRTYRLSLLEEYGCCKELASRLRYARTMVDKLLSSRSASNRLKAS
Assay [3] has the same target. The settings on record: at 1 µM.
The target in assay [4] is T2, Dual specificity protein kinase TTK (Homo sapiens) (UniProt P33981).
T2 sequence (whole entry): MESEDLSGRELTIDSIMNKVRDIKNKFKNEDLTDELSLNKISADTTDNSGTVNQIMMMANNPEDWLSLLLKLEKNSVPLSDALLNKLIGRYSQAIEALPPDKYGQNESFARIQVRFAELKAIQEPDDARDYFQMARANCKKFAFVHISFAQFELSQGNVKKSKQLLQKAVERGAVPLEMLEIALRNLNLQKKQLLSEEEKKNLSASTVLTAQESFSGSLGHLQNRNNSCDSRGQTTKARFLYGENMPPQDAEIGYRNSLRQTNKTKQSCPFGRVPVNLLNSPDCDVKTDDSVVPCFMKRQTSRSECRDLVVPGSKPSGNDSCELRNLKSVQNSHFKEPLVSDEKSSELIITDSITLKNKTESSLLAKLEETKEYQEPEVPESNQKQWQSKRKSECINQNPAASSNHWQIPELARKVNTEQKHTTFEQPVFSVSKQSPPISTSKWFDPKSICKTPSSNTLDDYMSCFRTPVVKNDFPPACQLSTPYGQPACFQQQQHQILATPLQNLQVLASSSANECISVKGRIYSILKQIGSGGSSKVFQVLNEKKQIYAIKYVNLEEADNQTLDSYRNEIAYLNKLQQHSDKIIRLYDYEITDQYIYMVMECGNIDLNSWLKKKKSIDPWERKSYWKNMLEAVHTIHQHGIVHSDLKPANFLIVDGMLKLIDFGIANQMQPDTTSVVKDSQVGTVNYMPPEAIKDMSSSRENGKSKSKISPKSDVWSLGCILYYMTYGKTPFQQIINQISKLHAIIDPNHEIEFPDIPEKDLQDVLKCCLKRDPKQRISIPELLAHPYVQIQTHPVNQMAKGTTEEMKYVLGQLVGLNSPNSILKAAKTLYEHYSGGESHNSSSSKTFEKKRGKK
The following applies: at 0.1 µM.

Assay [5] deals with T3, Receptor-type tyrosine-protein kinase FLT3 (Homo sapiens), P36888 [D835Y].
T3 sequence (whole entry): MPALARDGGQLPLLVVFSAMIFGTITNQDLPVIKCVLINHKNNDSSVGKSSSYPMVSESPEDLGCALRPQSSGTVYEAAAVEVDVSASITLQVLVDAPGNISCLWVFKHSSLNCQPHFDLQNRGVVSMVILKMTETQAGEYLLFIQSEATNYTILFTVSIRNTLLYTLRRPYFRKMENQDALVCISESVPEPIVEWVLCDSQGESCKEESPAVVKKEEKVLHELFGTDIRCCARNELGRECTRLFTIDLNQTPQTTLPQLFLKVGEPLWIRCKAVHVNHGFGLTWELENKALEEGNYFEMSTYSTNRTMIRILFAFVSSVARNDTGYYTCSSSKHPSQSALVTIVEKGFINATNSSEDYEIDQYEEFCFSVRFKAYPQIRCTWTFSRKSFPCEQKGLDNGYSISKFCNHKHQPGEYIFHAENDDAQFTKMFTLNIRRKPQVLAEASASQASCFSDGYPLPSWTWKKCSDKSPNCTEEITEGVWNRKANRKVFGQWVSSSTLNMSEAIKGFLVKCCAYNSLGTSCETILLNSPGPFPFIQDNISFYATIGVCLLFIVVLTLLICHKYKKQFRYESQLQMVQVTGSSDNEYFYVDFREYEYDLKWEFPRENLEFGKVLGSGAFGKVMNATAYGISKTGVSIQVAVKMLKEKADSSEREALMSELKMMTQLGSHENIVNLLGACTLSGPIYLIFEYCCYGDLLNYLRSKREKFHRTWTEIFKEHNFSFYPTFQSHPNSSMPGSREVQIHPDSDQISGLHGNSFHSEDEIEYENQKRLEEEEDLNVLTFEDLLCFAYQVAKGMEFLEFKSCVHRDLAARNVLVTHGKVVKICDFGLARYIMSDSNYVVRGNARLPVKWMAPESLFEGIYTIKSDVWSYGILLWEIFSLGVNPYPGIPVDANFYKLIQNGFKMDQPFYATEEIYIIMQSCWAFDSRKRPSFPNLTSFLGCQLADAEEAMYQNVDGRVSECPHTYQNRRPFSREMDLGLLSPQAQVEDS
The following applies: at 1 µM.

The target of assay [6] is Vascular endothelial growth factor receptor 3 (Homo sapiens) (UniProt P35916). The settings on record: at 0.1 µM.
Chain of Vascular endothelial growth factor receptor 3 (Homo sapiens) (P35916 whole entry): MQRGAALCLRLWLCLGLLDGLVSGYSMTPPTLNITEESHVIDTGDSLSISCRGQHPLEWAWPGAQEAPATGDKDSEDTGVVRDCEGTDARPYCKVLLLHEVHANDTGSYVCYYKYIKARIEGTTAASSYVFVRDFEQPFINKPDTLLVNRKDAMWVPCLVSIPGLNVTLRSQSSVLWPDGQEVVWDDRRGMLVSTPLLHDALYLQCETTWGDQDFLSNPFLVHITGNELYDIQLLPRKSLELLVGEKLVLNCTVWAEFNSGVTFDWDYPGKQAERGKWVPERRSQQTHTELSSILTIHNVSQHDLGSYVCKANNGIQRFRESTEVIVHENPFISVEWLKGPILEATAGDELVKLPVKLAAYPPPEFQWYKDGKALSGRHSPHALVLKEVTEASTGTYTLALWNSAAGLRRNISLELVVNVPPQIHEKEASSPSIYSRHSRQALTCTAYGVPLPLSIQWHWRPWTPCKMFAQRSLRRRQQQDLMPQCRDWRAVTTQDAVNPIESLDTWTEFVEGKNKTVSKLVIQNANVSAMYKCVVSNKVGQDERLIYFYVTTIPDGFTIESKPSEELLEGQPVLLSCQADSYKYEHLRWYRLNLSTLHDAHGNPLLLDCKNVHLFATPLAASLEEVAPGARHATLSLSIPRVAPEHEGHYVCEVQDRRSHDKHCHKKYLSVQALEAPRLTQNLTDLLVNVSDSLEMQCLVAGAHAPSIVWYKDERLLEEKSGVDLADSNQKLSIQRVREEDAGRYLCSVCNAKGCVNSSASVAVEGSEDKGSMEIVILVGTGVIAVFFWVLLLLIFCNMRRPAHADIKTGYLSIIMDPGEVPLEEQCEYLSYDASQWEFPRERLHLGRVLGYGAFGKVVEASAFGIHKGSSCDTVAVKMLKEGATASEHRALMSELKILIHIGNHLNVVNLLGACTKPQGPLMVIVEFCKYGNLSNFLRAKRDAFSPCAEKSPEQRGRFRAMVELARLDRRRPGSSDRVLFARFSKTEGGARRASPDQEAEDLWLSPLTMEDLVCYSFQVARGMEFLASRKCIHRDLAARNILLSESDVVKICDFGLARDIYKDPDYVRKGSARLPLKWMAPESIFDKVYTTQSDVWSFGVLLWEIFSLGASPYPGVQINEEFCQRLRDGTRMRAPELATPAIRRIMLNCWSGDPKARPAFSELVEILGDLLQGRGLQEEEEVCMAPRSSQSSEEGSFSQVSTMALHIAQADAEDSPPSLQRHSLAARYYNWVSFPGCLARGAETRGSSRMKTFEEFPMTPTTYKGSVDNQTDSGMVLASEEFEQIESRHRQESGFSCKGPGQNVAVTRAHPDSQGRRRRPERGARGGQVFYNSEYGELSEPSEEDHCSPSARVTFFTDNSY
The target is the same in assay [7]. The settings on record: at 1 µM.
The target in assay [8] is Macrophage colony-stimulating factor 1 receptor (Homo sapiens) (UniProt P07333). The settings on record: at 0.1 µM.
Chain of Macrophage colony-stimulating factor 1 receptor (Homo sapiens) (P07333 whole entry): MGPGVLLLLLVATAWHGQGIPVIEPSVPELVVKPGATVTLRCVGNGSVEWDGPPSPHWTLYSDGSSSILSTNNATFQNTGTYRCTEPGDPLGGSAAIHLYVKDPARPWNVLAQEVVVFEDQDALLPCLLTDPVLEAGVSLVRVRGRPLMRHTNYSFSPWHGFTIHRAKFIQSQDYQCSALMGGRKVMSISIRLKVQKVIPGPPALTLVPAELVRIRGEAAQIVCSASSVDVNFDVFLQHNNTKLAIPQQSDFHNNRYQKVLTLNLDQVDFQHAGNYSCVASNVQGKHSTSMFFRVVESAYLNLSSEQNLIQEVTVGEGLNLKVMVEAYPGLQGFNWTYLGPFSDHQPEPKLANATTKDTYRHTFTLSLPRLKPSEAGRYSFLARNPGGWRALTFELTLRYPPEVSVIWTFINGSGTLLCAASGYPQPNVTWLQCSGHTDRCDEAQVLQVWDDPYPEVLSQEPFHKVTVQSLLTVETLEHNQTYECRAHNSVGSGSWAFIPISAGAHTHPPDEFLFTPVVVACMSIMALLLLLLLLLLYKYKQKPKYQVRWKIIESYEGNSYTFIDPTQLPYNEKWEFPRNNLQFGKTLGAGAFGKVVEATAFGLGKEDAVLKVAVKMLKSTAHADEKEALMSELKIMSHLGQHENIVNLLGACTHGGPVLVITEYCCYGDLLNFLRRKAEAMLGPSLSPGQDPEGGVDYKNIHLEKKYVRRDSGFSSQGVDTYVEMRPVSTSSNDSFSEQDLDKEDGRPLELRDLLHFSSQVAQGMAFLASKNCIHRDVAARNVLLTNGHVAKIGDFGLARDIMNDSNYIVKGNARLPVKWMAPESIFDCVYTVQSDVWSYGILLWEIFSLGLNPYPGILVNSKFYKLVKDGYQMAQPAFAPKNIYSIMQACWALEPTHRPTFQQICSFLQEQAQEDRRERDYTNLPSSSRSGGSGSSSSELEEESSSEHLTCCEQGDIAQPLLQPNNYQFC
For assay [9] the target is unchanged. The settings on record: at 1 µM.
The target of assay [10] is Tyrosine-protein kinase Fyn (Homo sapiens) (UniProt P06241). The settings on record: at 0.1 µM.
Chain of Tyrosine-protein kinase Fyn (Homo sapiens) (P06241 2-537 limits assumed): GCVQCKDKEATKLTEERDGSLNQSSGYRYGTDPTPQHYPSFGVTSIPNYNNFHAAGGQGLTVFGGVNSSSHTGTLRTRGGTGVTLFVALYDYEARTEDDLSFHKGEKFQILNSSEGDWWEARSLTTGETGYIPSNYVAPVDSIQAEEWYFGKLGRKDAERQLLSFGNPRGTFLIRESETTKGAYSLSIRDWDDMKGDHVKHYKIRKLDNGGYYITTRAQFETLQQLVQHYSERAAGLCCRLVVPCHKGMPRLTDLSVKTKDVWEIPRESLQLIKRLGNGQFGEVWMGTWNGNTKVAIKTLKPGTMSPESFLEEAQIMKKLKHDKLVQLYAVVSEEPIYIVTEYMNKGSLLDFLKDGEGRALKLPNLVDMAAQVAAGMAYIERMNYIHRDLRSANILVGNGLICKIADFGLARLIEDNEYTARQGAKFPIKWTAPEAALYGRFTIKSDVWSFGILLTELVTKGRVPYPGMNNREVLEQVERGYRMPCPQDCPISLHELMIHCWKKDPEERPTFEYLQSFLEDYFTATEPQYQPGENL

In general, inhibition refers to the change of the read-out against control, counted positive when it falls. On to `COc1ccc2[nH]c3c4[nH]c5ccc(OC)cc5c4c4c(c3c2c1)C(=O)NC4=O`, for which the inhibition was 2.1% in [1]; 3.01% in [2]; 9.29% in assay [3]; 15.5% in assay [4]; 92.7% in [5]; 18.5% in assay [6]. Besides, the inhibition in assay [7] stood at 63.5%; in [8] it was 12.9%; in assay [9], 50.9%; in assay [10] it was 3.62%.

Regarding `CS(=O)(=O)CCNCc1ccc(-c2ccc3ncnc(Nc4ccc(OCc5ccccc5)c(C(F)(F)F)c4)c3c2)o1`, the inhibition in assay [1] was 7.1%; in [2], 3.58%; in [3], 1.98%; in [4], 9.3%; in assay [5] it was -2.7%; in [6], 1.59%. Further, the inhibition in [7] was 1.31%; in assay [8], -3.68%; in assay [9] it was 1.56%; in assay [10], 1.63%.

For `[O-][S+]1CCN(Cc2ccc(-c3ccc4ncnc(Nc5ccc(OCc6cccc(F)c6)c(Cl)c5)c4c3)o2)CC1`, the inhibition in assay [1] was 11.6%; in assay [2] it was 4.06%; in assay [3] it was 4.68%; in [4], 14.8%; in assay [5] it was -0.26%; in assay [6], 4.68%. Also, the inhibition in assay [7] came out at 7.72%; in [8] it was 1.84%; in assay [9] it was 5.71%; in assay [10], 1.57%.

For `COc1cc(N2CCN(C(C)C)CC2)ccc1Nc1nc(Nc2ccc(F)cc2C(N)=O)c2cc[nH]c2n1`, the inhibition in assay [1] is 13.5%; in assay [2], 16%; in assay [3], 64.8%; in assay [4], 83%; in assay [5], 40.7%; in [6] it was 3.45%. In addition, the inhibition in [7] was 2.68%; in [8], 11.7%; in assay [9], 48.1%; in assay [10], 2.48%.

With `Fc1ccc(-c2nn3ncccc3c2-c2ccnc(Nc3ccc4c(c3)OCCO4)n2)cc1`, the inhibition in [1] was 12%; in assay [2], 3.5%; in assay [3], 28.8%; in assay [4], 8.44%; in [5], 2.87%; in assay [6] it was 7.5%. Besides, the inhibition amounted to 47.7% in assay [7], 14.4% in [8], 59.1% in assay [9] and 47% in assay [10].

Turning to `COC(=O)c1sc(-n2cnc3cc(OC)c(OC)cc32)cc1OCc1ccccc1C(F)(F)F`, the inhibition amounted to 7% in [1]; 3.92% in assay [2]; 14.4% in assay [3]; 12.7% in [4]; 0.96% in assay [5]; 8.44% in assay [6]. The inhibition stood at 50.2% in assay [7], 16.2% in assay [8], 60.9% in assay [9] and 15.6% in assay [10].

For `Cc1ccc(O)cc1Nc1ccnc2cc(-c3ccccn3)ccc12`, the inhibition was -1.26% in [1]; 3.38% in assay [2]; 4.98% in assay [3]; 6.34% in assay [4]; 4.47% in assay [5]; 62.5% in assay [6]. For the same compound, the inhibition in assay [7] amounted to 88.8%; in assay [8], 4.3%; in assay [9], 20.4%; in assay [10], 55.6%.

With `c1cc(-c2cnn3nc(N4CCOCC4)ccc23)nc(NC2CC2)n1`, the inhibition in assay [1] is -2.57%; in assay [2] it was 2.55%; in assay [3] it was 2.08%; in assay [4], 18.4%; in assay [5], 37.5%; in assay [6], 5.93%. Besides, the inhibition in [7] was 29.9%; in assay [8], 6.94%; in assay [9], 33.7%; in assay [10], 0.47%.

Source of the values: ChEMBL document CHEMBL1961873, “Compounds: GSK PKIS; Assays: Nanosyn kinase panel” (2012).
